Experimental data: PubChem BioAssay AID2289 (National Center for Advancing Translational Sciences (NCATS), 2010)
Among all 340,000 compounds or so, about 3,300 (0.97%) were called active. Roughly 9% stayed inconclusive and do not appear here. Calls follow the shape of the dose curve; as a rule, active = well fitted inhibition curve with a large enough effect; inconclusive = small, poorly fitted or top-dose-only effect, or effect the other way; inactive = flat fitted curve, though single readings scatter. The list shows a part of the results.

assay: qHTS Assay for Modulators of miRNAs and/or Inhibitors of miR-21; settings: HeLa miR-21-FLuc reporter, luciferase luminescence, 48 h; actives lower the signal; also: nearly all actives have a fitted effect of over 55% in size
From the text: MLSCN Grant: 1 R21 NS059478-01 Assay Provider: Qihong Huang, The Wistar Institute NCGC Assay Overview: MicroRNAs (miRNAs) are endogenously encoded small (~20-25 nucleotides), nonprotein-coding RNAs that are involved in post-transcriptional repression of target messenger RNAs (mRNAs) (Le and Hannon, 2004). Estimated to be involved in the regulation of 30% of all protein-coding mRNAs (Filipowicz et al., 2008), miRNAs play a significant role in many biological processes including cellular differentiation and tissue development (Ghildiyal and Zamore, 2009).
NCGC Assay Protocol Summary: Reagents: HeLa cells stably expressing firefly luciferase (FLuc) under the control of a CMV promoter (upstream) and a miR-21 binding sequence directly downstream of the gene. These cells endogenously express miR-21. Control compounds used were compound C3 (provided by collaborator), N6-phenyladenosine (MP Biomedicals, 0215379625), and DMSO. Assay Summary: 6uL of HeLa miR-21-FLuc cells in assay buffer (DMEM, Invitrogen #21063-029; 10% FBS, HyClone #SH30071.03) were dispensed at 2000cells/well (3.3 x 10^5 cells/mL) into Greiner solid-white TC-treated 1536-well plates using a Multidrop Combi (Thermo Fisher Scientific). Plates were incubated for one hour at 37 degree Celsius, 95% humidity, 5% CO2. These assay plates were then treated with 23nL of compound or DMSO using a Kalypsys pin tool, which allows for delivery of a 24-point titration of each compound to the assay plate, with a final compound concentration ranging from approximately 40uM to 5pM. Assay plates were then incubated for 48 hours. After incubation, plates were allowed to come to RT for one hour prior to delivery of 3uL of 3X luciferase detection reagent. After a 15 minute incubation to allow for cell lysis, luciferase activity was measured using a ViewLux CCD imager (PerkinElmer), with an average exposure time of 2-12 seconds. Keywords: NIH Roadmap, MLPCN, MLSMR, qHTS, miR-21, microRNA, firefly luciferase, FLuc.
Potency is read from the fitted curve at half-maximal effect.

Potency, active:
C/C(=N/Nc1ccc(C(=O)O)cc1)c1ccc(O)c(O)c1O 18.5 µM
C/C(=N\Nc1ccc([N+](=O)[O-])cc1)c1ccco1 3.69 µM
Cc1ccc(-c2nc3ccccc3s2)cc1NC(=S)NC(=O)/C=C/c1ccco1 10.4 µM
N/C(=N\OC(=O)COc1ccc(Br)cc1Cl)c1ccccn1 0.117 µM
Cc1ccc(-c2cc(NC(=O)c3ccccc3Cl)on2)cc1 2.61 µM
CN1N=C(C(=O)Nc2ccc3c(c2)CCC3)CCC1=O 9.27 µM
Brc1ccccc1OCCCn1cnc2ccccc21 1.85 µM
O=C(COc1ccc(Cl)cc1Cl)c1ccc[nH]1 10.4 µM
CCCCn1cnc2c(oc3ccccc32)c1=O 13.1 µM
COc1ccc(-c2nc3c4ccccc4ccn3c2CN2CCOCC2)cc1OC 6.56 µM
O=C(N/N=C/c1cccc(F)c1)NC1CCCCC1 16.5 µM
Cc1ccc(-n2c(C)c(C)c3c(NCCCO)ncnc32)cc1 7.36 µM
O=C(Nc1ccn(Cc2ccccc2)n1)c1n[nH]c([N+](=O)[O-])c1Cl 2.07 µM
Cc1ccc(C(=O)CCC2CCCCC2=O)cc1 (configuration not stated) 14.7 µM
CCOC(=O)c1snc(C(=O)NC2CCCCC2)c1N 7.36 µM
O=[N+]([O-])c1cccc(-c2ccc(SCc3ccccn3)nn2)c1 6.56 µM
O=C(NCc1ccccc1)C(=O)Nc1cccc(C(=O)O)c1 0.185 µM
CC(C)(C)c1nnc(NC(=O)c2ccc3c(c2)OCO3)s1 1.47 µM
O=C1/C(=C\c2cccs2)Sc2ccc3ccccc3c21 0.521 µM
Clc1ccc(SCc2cn3ccccc3n2)cc1 4.65 µM
CCCCOC(=O)c1sc2nc(C)cc(C)c2c1N 5.85 µM
Cc1cccc(N/N=C/c2ccccc2O)c1 10.4 µM
COc1ccc(/C=N/Nc2ccc(C(=O)O)cc2)cc1Br 0.104 µM
O=c1/c(=C\c2ccc(F)cc2)sc2n1CCCN=2 1.85 µM
Cc1snc(SCC(=O)c2ccc(F)cc2)c1C#N 4.65 µM
Cc1ccc(C(=O)O/N=C(\N)c2cccnc2)cc1[N+](=O)[O-] 7.36 µM
O=C1NC(c2ccccc2Cl)=N/C1=C/c1ccco1 10.4 µM
O=C(O)c1ccc(/C=C/c2ccc3cccc(O)c3n2)cc1 4.14 µM
Clc1ccccc1-c1nnc(-c2ccccc2Cl)o1 3.69 µM
COc1cccc([C@@H]2Oc3ccc(OC)cc3C(=O)[C@H]2OC(=O)NCc2ccc3c(c2)OCO3)c1 5.85 µM
CCOc1cc(/C=C2\N=C3CCCCCN3C2=O)ccc1O 14.7 µM
CCC(=O)N1CCc2nc(-c3ccccc3)sc2C1 14.7 µM
CCCNc1ccc(C(=O)OCC)cc1[N+](=O)[O-] 16.5 µM
CCn1c(C)cc(/C=C2/SC(=O)N(C(C)C(=O)OC)C2=O)c1C (configuration not stated) 2.07 µM
COc1cc(OC)cc(C(=O)NCC(=O)OCc2nc3ccccc3s2)c1 0.464 µM
Oc1cccc(Nc2nc(O)c(/C=C3\C=Nc4ccccc43)s2)c1 8.26 µM
Cc1cc(N(CCO)CCO)ccc1N=Nc1cc(F)ccc1F 9.27 µM
CCN1CCN(Cc2ccc(NC(=O)Nc3ccccc3Cl)cc2)CC1 1.31 µM
CCCCOc1ccc(CSc2nncn2N)cc1 14.7 µM
Cc1ccccc1OCC(O)Cn1nnc2ccccc21 (configuration not stated) 7.36 µM
Clc1cccc(OCc2nnc(-c3ccccc3Br)o2)c1 16.5 µM
O=C1CCNc2ccc(-c3ccccc3)cc21 6.56 µM
Cc1ccc(Cl)c(OCC(=O)Nc2cccnc2)c1 3.29 µM
FC(F)(F)c1ccc(NCc2ccccn2)nc1 13.1 µM
CCN(CC)N=Nc1[nH]nc2nc(C)cc(C)c12 16.5 µM
Cc1nn(-c2cccc(C(F)(F)F)c2)c(Cl)c1/C=N/Nc1cccc(C(=O)O)c1 0.104 µM
CC(C)c1ccc(NC(=S)NN2CCOCC2)cc1 16.5 µM
Cc1ccc2cc(NC(=O)c3cccc(F)c3)ccc2n1 0.464 µM
C=C(C)C1CC=C(C)/C(=N/NC(=O)c2ccoc2C)C1 (configuration not stated) 4.65 µM
COc1cc(C)ccc1OCCCOc1ccccc1Cl 6.56 µM
NC(=O)Nc1ccccc1C(=O)NCCc1ccccc1 5.85 µM
Cc1ccc(/C=N/c2sc3c(c2C#N)CCC3)s1 0.261 µM
CC(=O)C(/C=N/c1cc(-c2ccc(C)cc2)nn1-c1ccccc1)=C(\C)O 1.47 µM
Nc1ccc2oc3ccc(N)cc3c(=O)c2c1 3.69 µM
Cn1cccc1C(=O)OCc1cc(Cl)cc2c1OCOC2 13.1 µM
O=C(OCc1ccccn1)c1ccc(COc2ccc3ccccc3c2)o1 6.56 µM
CN(C)c1ccc(-n2cccc2/C=N/n2cnnc2)cc1 8.26 µM
CC1SCC(NC(=O)c2ccccc2Cl)CS1 (configuration not stated) 13.1 µM
O=C(CSc1ccccc1)NC1CCCCCC1 14.7 µM
COc1ccc(-c2nnc(SCC(=O)c3cccs3)o2)c(OC)c1 6.56 µM
CCCCOc1ccc(-c2csc(N)n2)cc1[N+](=O)[O-] 1.47 µM
C/C(=N/NC(=O)c1ccc(C)s1)c1ccncc1 16.5 µM
COc1cccc(-n2cnc3sc(C)c(C)c3c2=O)c1 11.7 µM
O=c1oc2cc(O)ccc2cc1-c1nnc(Nc2ccccc2F)s1 0.369 µM
COC(=O)c1sccc1N/N=C/c1ccc(OC)c(OC)c1OC 6.56 µM
CCOC(=O)C1CCCN(C(=O)CCc2nnc(-c3ccc(C(C)=O)s3)o2)C1 (configuration not stated) 3.29 µM
N/C(=N\OC(=O)CCC1CCCC1)c1ccccn1 3.29 µM
O=C(CCCc1ccccc1)c1ccccc1 2.07 µM
Clc1ccc(-n2ncc3c(NCc4ccccn4)ncnc32)cc1 5.85 µM
O=C(O)c1cc(N/N=C/c2ccc(OCc3ccccc3)cc2)ccc1Cl 1.17 µM
Cc1ccccc1-c1nnc(-c2cccs2)o1 6.56 µM
Cc1ccnc(NC(=O)c2cc3ccccc3oc2=O)c1 0.414 µM
CCn1nccc1C(=O)Nc1ccc(Cl)c(Cl)c1 8.26 µM
COc1ccc(O)c(/C=N/N2CCCCC2)c1 5.21 µM
Fc1ccc2nc(Nc3nc4cc5c(cc4s3)OCO5)sc2c1 1.65 µM
COc1ccc(NC(=S)N2CCC(c3ccccc3)C2)cc1 (configuration not stated) 1.65 µM
COc1ccc(C(=O)CCNc2cccc(Cl)c2)cc1 7.36 µM
COc1c(O)cc2oc(-c3ccc(O)cc3)cc(=O)c2c1O 2.33 µM
COc1cccc(C(=O)Nc2ccc3c(C)cc(=O)oc3c2)c1 0.329 µM
Cc1ccc(Nc2nc(N)c([N+](=O)[O-])c(NCc3ccco3)n2)cc1 18.5 µM
CC(=O)c1cnc2cc(-c3ccc(C)cc3)nn2c1C 1.04 µM
CCc1c(C)sc(NC(=O)c2cccs2)c1C#N 5.21 µM
COc1cc2sc(NC(=O)c3ccco3)nc2cc1Cl 0.585 µM
COc1ccc(-c2cc(=NC(CC(C)C)C(=O)O)c3cc(C)ccc3o2)cc1 (configuration not stated) 0.369 µM
CSc1ncccc1C(=O)OCC(=O)c1cc(C)n(CC2CCCO2)c1C (configuration not stated) 0.464 µM
Cc1nc(NC(=O)/C=C/c2ccccc2)sc1C(=O)N(C)C 13.1 µM
Cc1ccc(Nc2ncnc3sc(C)c(C)c23)cc1 14.7 µM
Cc1ccc(NC(=S)c2ccccc2)cc1 4.14 µM
COc1cccc(Nc2nc(N)nc(C(F)(F)F)n2)c1 18.5 µM
CCc1ccc2nc3n[nH]c(N)c3cc2c1 2.33 µM
CC(=O)Nc1nc2ccc(NC(=O)c3ccco3)cc2s1 10.4 µM
Brc1ccc(-c2ncc3ccccn23)cc1 7.36 µM
CSc1nc2ccc(NC(=O)c3c(F)cccc3F)cc2s1 7.36 µM
Cc1cc(N2CCOCC2)nc(SCC(=O)c2ccccc2)n1 13.1 µM
C/C(=N\NC(=O)c1ccoc1C)c1ccc(Br)s1 11.7 µM
COc1ccc(C(=O)Nc2ccc(N3CCCC3)cc2)cc1OC 4.65 µM
Nc1c(Cl)cc2c(c1Oc1ccccc1)C(=O)c1ccccc1C2=O 4.14 µM
Cc1nc2scc(-c3ccccc3)c2c(=O)n1N=C1C=CC(=O)C=C1 10.4 µM
Nc1nc(Nc2cccc(Cl)c2)nc(NCc2ccco2)c1[N+](=O)[O-] 13.1 µM
Cc1ccc(NC(=O)OCc2cccs2)cc1 1.31 µM
Cn1cccc1CC(=O)N/N=C/c1ccc(C(C)(C)C)cc1 10.4 µM
Cc1ccc(OCc2cn3cccnc3n2)cc1 2.07 µM
CC1CCN(C(=O)c2cc(-c3ccco3)on2)CC1 3.69 µM
O=C(CCCn1c(=O)c2cccn2c2ccccc21)Nc1cccc(Cl)c1 2.93 µM
CCOC(=O)c1sc2nc(-c3ccccc3)ccc2c1N 0.0927 µM
O=C(NNc1nc2cc3c(cc2s1)OCCO3)c1ccccc1 14.7 µM
Clc1ccc(COc2ccccc2-c2ccnc3ncnn23)cc1 13.1 µM
